Data from PubChem BioAssay (Tox21).
Several values for one entry are separate records, joined by “and”; a condition that tells them apart may be missing. Equal entries are not always repeated. Records with an inconclusive call do not appear. Entries that show only a call come without a potency. The source holds several records for some structures; these can differ, active in one and inactive in another. Activity calls are given as the source filed them. Unless noted, calls follow the shape of the dose curve; as a rule, active = well fitted curve in the direction sought with a large enough effect in the repeat runs; inconclusive = weak or mixed curves; inactive = no such curve, though single readings can be large; an effect the other way counts as inactive or inconclusive.

Legend:
[1] = qHTS assay to identify aromatase inhibitors - cell viability counter screen (AID 743084);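 also: cells stimulated with testosterone during compound exposure; nearly all actives have a fitted effect of over 55% in size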; also: potency is read from the fitted curve at half-maximal effect
[2] = target: Aryl hydrocarbon receptor (Homo sapiens) (UniProt P35869); test: qHTS assay to identify small molecule that activate the aryl hydrocarbon receptor (AhR) signaling pathway (AID 743085); also: nearly all actives have a fitted effect of over 15% in size; also: potency is read from the fitted curve at half-maximal effect;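 as to activation: HG2L7.5c1 human HepG2 liver cells with stably integrated DRE-driven firefly reporter; series mostly up to about 70 µM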
Summary of the method: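 Luminescence read-out: ONE-Glo reagent, 30 min at room temperature, in HG2L7.5c1 HepG2 reporter cells treated 24 h at 37C. Viability was measured beforehand by CellTiter-Fluor fluorescence after 30 min at 37C.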

[3] = qHTS assay to identify small molecule that activate the aryl hydrocarbon receptor (AhR) signaling pathway - cell viability counter screen (AID 743086); also: nearly all actives have a fitted effect of over 45% in size; also: potency is read from the fitted curve at half-maximal effect
Summary of the method: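 HepG2-AhR-luc (HG2L7.5c1) cells, 4000/well, were preincubated 5 h at 37C, exposed to compound in qHTS format for 24 hr at 37C, then given CellTiter-Fluor for 30 min; viability was read as fluorescence in the reporter wells.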

[4] = target: Peroxisome proliferator-activated receptor gamma (Homo sapiens) (UniProt P37231); test: qHTS assay to identify small molecule agonists of the peroxisome proliferator-activated receptor gamma (PPARg) signaling pathway (AID 743094; active = well fitted activation curve with a large enough effect in the signal ratio in the repeat runs, not every such curve was filed as active; the % refers to the signal ratio)
Summary of the method: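 Cells from the PPARg UAS-bla HEK293H line are plated and incubated 5 h at 37C. Compounds in DMSO are pinned in and left 17 h at 37C. LiveBLAzer B/G substrate is then added for 1 h at room temperature before fluorescence is measured.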

[5] = target: Peroxisome proliferator-activated receptor gamma (Homo sapiens) (UniProt P37231); test: qHTS assay to identify small molecule antagonists of the peroxisome proliferator-activated receptor gamma (PPARg) signaling pathway (AID 743191; calls by dose curve; also: nearly all actives have a fitted effect of over 30% in size; also: potency is read from the fitted curve at half-maximal effect)
Summary of the method: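 GeneBLAzer PPARg UAS-bla HEK293H cells carrying a UAS-driven beta-lactamase reporter were plated at 3000 cells/well, preincubated 5 h at 37C, then given compound for 17 h at 37C; LiveBLAzer B/G FRET substrate was read after 1 h at room temperature.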

[6] = qHTS assay to identify small molecule antagonists of the peroxisome proliferator-activated receptor gamma (PPARg) signaling pathway - cell viability counter screen (AID 743194); conditions: Potency: co-treated with 50 nM rosiglitazone unless noted; also: nearly all actives have a fitted effect of over 55% in size
Summary of the method: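 PPARg-UAS-bla HEK293H cells were plated, rested 5 h at 37 C, then treated with compounds plus rosiglitazone (50 nM final) for 17 h at 37 C; viability was then read by CellTiter-Glo luminescence after 30 min at room temperature.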

[7] = qHTS assay for small molecule agonists of the antioxidant response element (ARE) signaling pathway - cell viability counter screen (AID 743203; calls by dose curve; also: nearly all actives have a fitted effect of over 55% in size)
Summary of the method: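 Cytotoxicity was tested in parallel with the ARE reporter screen. ARE-bla HepG2 cells were exposed to compounds for 16 hrs, and viability was taken from CellTiter-Glo luminescence.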

[8] = qHTS assay for small molecule activators of the heat shock response signaling pathway - cell viability counter screen (AID 743209); also: nearly all actives have a fitted effect of over 50% in size; also: potency is read from the fitted curve at half-maximal effect
Summary of the method: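 Cytotoxicity counter screen run in parallel with the HSE beta-lactamase reporter, using the same wells. HeLa HSE-bla cells received compound for 5 h at 37 C; ATP-based CellTiter-Glo luminescence was measured after 30 min at room temperature.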

[9] = qHTS assay for small molecule activators of the heat shock response signaling pathway (AID 743210; active = well fitted activation curve with a large enough effect in the signal ratio in the repeat runs, with a control signal flat, not every such curve was filed as active; the % refers to the signal ratio;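 also: HeLa cells with beta-lactamase reporter driven by heat shock elements; series mostly up to about 63 µM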)
Summary of the method: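 Activation of heat shock element-controlled beta-lactamase expression is measured in HeLa cells by LiveBLAzer FRET fluorescence, with compound exposure lasting 5 h at 37 C and substrate loading 2.5 h at room temperature.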

[10] = qHTS assay to identify small molecule agonists of the peroxisome proliferator-activated receptor delta (PPARd) signaling pathway - cell viability counter screen (AID 743211); also: nearly all actives have a fitted effect of over 55% in size
Summary of the method: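 Read-out: CellTiter-Glo luminescence, 30 min RT, measured in the same wells as the beta-lactamase reporter. Cells: GeneBLAzer PPAR delta UAS-bla HEK293H, 3000 cells/well, compound exposure 17 h at 37C.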

[11] = target: Peroxisome proliferator-activated receptor delta (Homo sapiens) (UniProt Q03181); test: qHTS assay to identify small molecule agonists of the peroxisome proliferator-activated receptor delta (PPARd) signaling pathway (AID 743212; calls by dose curve)
Summary of the method: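 Cells expressing a UAS-driven beta-lactamase reporter (PPARd-bla HEK293H) were given test compounds after a 5 h settle and kept at 37 C. Reporter activity was then measured as FRET fluorescence using LiveBLAzer B/G substrate.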

[12] = qHTS assay to identify small molecule antagonists of the peroxisome proliferator-activated receptor delta (PPARd) signaling pathway - cell viability counter screen (AID 743213); also: nearly all actives have a fitted effect of over 50% in size; also: potency is read from the fitted curve at half-maximal effect
Summary of the method: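 Cytotoxicity counter screen: CellTiter-Glo luminescence read 30 min after addition, in the same wells as the reporter assay. There, PPARd UAS-bla HEK293H cells (3000/well) were treated 17 h at 37 C with compound and 300 nM L165041.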

[13] = target: Bile acid receptor (Homo sapiens) (UniProt Q96RI1); test: qHTS assay to identify small molecule antagonists of the farnesoid-X-receptor (FXR) signaling pathway (AID 743217; active = well fitted inhibition curve with a large enough effect in the signal ratio in the repeat runs, not every such curve was filed as active; the % refers to the signal ratio)
Summary of the method: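 Cells carrying a UAS-driven beta-lactamase reporter (GeneBLAzer FXR-UAS-bla HEK 293T) were plated and rested 5 h at 37 °C. Compounds in DMSO were added alongside chenodeoxycholic acid agonist at 50 uM final and left 16 h at 37 °C before FRET substrate readout.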

[14] = target: Bile acid receptor (Homo sapiens) (UniProt Q96RI1); test: qHTS assay to identify small molecule agonists of the farnesoid-X-receptor (FXR) signaling pathway (AID 743220; active = well fitted activation curve with a large enough effect in the signal ratio in the repeat runs, not every such curve was filed as active; the % refers to the signal ratio)
Summary of the method: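 FXR-UAS-bla HEK 293T cells carrying a UAS-driven beta-lactamase reporter were plated for 5 h at 37C/5% CO2, then exposed to DMSO-dissolved Tox21 10K compounds for 16 h at 37C. A LiveBLAzer B/G FRET substrate was loaded for 2 h at room temperature before fluorescence reading.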

[15] = qHTS assay to identify small molecule antagonists of the farnesoid-X-receptor (FXR) signaling pathway - cell viability counter screen (AID 743221; active = well fitted cell-killing curve with a large enough effect in the repeat runs, not every such curve was filed as active; also: nearly all actives have a fitted effect of over 50% in size; also: potency is read from the fitted curve at half-maximal effect)
Summary of the method: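 HEK 293T FXR-bla cells, 5 h pre-incubation; compound + CDCA 50 uM final, 16 h, 37 C; beta-lactamase FRET read first, then CellTiter-Glo luminescence, 30 min RT.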

[16] = qHTS assay for small molecule agonists of the antioxidant response element (ARE) signaling pathway (AID 743202; active = well fitted activation curve with a large enough effect in the signal ratio in the repeat runs, not every such curve was filed as active; the % refers to the signal ratio; also: potency is read from the fitted curve at half-maximal effect)
Summary of the method: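 Steps: seed ARE-bla HepG2 cells (2,000/well); incubate 5 h at 37 C; add compounds by pin tool; incubate 16 h at 37 C; add FRET substrate; read fluorescence after 2 h at RT.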

[17] = qHTS assay to identify small molecule agonists of the farnesoid-X-receptor (FXR) signaling pathway - cell viability counter screen (AID 743218); also: nearly all actives have a fitted effect of over 45% in size
Summary of the method: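 Cells were seeded, left 5 h at 37 C and 5% CO2, then dosed with compound in DMSO for 16 h. After the beta-lactamase FRET read, CellTiter-Glo was added and luminescence measured 30 min later.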

[18] = target: Vitamin D3 receptor (Homo sapiens) (UniProt P11473); test: qHTS assay to identify small molecule agonists of the vitamin D receptor (VDR) signaling pathway (AID 743222; calls by dose curve)
Summary of the method: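 Cells carrying a VDR-driven beta-lactamase reporter are seeded at 2,000 per well and rested 4 h. Compounds in DMSO are added for 16 h at 37C, and FRET substrate fluorescence is measured after 2 h at room temperature.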

[19] = target: Vitamin D3 receptor (Homo sapiens) (UniProt P11473); test: qHTS assay to identify small molecule antagonists of the vitamin D receptor (VDR) signaling pathway (AID 743223; active = well fitted inhibition curve with a large enough effect in the signal ratio in the repeat runs, not every such curve was filed as active; the % refers to the signal ratio)
Summary of the method: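 Beta-lactamase reporter read-out: FRET substrate fluorescence after 2 h at room temperature, following 16 h exposure of VDR-bla cells to test compound plus 3 nM (final) 1alpha,25-dihydroxyvitamin D3 agonist at 37C.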

[20] = target: Peroxisome proliferator-activated receptor delta (Homo sapiens) (UniProt Q03181); test: qHTS assay to identify small molecule antagonists of the peroxisome proliferator-activated receptor delta (PPARd) signaling pathway (AID 743215; active = well fitted inhibition curve with a large enough effect in the signal ratio in the repeat runs, not every such curve was filed as active; the % refers to the signal ratio;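 also: cells stimulated with agonist L165041 at 300 nM final during compound exposure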; also: potency is read from the fitted curve at half-maximal effect)
Summary of the method: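 Cells: HEK293H with a UAS-driven beta-lactamase reporter responsive to PPARd. Compounds were co-added with L165041 (300 nM, final) and incubated 17 h at 37 C before a 2 h room-temperature FRET substrate step and fluorescence reading.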

Sequence of Bile acid receptor (Homo sapiens) (Q96RI1 whole entry, looked up): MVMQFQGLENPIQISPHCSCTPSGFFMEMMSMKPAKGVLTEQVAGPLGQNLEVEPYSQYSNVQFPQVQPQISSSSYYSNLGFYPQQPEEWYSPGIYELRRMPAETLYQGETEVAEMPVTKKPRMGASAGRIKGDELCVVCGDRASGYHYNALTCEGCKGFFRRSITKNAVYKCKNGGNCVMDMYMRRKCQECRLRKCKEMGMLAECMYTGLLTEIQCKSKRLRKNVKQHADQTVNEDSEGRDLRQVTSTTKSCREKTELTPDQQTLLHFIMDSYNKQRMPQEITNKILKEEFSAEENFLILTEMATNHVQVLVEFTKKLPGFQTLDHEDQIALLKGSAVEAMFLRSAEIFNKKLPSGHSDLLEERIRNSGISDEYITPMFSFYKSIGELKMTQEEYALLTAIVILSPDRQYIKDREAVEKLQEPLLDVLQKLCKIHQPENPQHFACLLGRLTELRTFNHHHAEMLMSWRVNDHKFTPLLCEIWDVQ
Sequence of Vitamin D3 receptor (Homo sapiens) (P11473 whole entry, looked up): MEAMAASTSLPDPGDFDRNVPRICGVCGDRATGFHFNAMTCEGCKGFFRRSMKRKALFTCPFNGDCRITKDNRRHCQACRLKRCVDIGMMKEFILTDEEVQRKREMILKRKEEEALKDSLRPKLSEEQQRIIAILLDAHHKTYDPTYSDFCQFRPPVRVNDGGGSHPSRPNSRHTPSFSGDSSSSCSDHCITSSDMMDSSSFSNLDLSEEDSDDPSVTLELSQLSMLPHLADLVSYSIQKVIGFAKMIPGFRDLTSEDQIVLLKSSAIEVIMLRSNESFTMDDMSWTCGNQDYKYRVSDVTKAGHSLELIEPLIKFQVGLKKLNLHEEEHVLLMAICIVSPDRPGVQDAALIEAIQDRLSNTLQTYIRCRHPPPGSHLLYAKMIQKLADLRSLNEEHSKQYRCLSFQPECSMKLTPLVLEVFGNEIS
Sequence of Aryl hydrocarbon receptor (Homo sapiens) (P35869 whole entry, looked up): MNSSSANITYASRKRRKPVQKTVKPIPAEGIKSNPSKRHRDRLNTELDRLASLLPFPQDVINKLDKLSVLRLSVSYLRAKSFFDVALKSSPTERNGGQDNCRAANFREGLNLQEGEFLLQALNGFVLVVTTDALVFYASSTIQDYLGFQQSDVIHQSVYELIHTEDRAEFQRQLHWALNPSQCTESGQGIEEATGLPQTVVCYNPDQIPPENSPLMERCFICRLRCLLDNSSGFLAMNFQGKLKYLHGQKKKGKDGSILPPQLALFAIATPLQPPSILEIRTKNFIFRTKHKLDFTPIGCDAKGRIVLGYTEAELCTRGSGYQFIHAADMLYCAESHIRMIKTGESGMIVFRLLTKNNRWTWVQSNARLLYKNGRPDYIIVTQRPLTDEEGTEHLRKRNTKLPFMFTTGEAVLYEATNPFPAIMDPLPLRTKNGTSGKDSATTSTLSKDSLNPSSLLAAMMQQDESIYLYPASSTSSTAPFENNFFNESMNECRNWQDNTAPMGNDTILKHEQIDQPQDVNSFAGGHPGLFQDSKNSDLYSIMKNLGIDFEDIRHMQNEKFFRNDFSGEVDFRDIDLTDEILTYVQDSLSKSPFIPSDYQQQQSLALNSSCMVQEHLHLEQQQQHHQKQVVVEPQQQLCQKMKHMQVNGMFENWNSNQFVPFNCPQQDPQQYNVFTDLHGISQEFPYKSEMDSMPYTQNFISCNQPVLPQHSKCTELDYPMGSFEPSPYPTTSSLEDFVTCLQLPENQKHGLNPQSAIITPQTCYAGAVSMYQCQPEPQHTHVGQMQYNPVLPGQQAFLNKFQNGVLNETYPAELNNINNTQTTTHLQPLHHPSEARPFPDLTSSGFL
Sequence of Peroxisome proliferator-activated receptor gamma (Homo sapiens) (P37231 whole entry, looked up): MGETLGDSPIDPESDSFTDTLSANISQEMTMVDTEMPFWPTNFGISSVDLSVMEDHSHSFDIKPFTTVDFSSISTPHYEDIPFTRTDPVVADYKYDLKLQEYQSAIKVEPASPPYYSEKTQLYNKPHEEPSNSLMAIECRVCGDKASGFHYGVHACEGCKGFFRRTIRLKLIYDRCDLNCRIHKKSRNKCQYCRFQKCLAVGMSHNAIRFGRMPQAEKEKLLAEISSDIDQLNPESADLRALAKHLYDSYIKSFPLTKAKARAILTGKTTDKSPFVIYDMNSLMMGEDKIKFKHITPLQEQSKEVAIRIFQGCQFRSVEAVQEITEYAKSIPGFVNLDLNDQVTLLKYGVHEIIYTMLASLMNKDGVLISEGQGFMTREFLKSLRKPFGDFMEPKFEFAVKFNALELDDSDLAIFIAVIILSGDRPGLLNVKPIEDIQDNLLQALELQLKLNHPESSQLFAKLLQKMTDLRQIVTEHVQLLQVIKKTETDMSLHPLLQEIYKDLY
Sequence of Peroxisome proliferator-activated receptor delta (Homo sapiens) (Q03181 whole entry, looked up): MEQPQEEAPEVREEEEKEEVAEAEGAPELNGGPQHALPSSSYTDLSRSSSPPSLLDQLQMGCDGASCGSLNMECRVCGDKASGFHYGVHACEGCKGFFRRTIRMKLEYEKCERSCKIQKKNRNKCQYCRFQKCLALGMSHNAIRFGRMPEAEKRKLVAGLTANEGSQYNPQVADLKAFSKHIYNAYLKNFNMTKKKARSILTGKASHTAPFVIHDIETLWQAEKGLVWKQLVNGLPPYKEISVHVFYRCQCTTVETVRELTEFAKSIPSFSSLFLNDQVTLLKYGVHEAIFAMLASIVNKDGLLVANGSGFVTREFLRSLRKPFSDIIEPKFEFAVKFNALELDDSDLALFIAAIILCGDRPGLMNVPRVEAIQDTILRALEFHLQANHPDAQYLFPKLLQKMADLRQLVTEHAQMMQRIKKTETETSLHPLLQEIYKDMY

Structure (SMILES) | Potency [1] | Potency [2] | Potency [3] | Potency [4] | Potency [5] | Potency [6] | Potency [7] | Potency [8] | Potency [9] | Potency [10] | Potency [11] | Potency [12] | Potency [13] | outcome [14] | Potency [15] | Potency [16] | Potency [17] | outcome [18] | outcome [19] | Potency [20]
CCOc1cc(Oc2ccc(C(F)(F)F)cc2Cl)ccc1[N+](=O)[O-] | inactive | inactive | inactive | inactive | inactive | inactive | inactive | inactive | inactive | inactive | inactive | inactive | inactive | inactive | inactive |  |  |  |  | 
CCCCCc1cc(O)cc(O)c1 | inactive | 61.4 µM (active) | inactive | inactive | 24.7 µM (active) | inactive | inactive | inactive | inactive | inactive | inactive | inactive | inactive | inactive | inactive | 48.8 µM (active) and 48.6 µM (active) | inactive | inactive | inactive | 
O=[N+]([O-])c1ccc(O)c([N+](=O)[O-])c1 | 54.7 µM (active) | 24.4 µM (active) | 38.7 µM (active) | inactive | inactive |  | inactive | inactive | inactive | inactive |  |  |  |  |  | 48.8 µM (active) |  |  |  | 
NNC(N)=S | 28.4 µM (active) and inactive | inactive and 19.3 µM (active) | inactive | inactive | inactive | inactive | inactive | 40.4 µM (active) and inactive |  |  | inactive | 8.07 µM (active) and inactive | inactive | inactive | inactive | inactive |  | inactive | inactive | 43.6 µM (active)
CC(C)(C)c1ccccc1O | inactive | inactive | inactive | inactive | inactive | inactive | inactive | inactive | inactive | inactive | inactive | inactive |  |  | inactive |  | inactive | inactive |  | inactive
CC(C)NC(C)C | inactive | inactive | inactive | inactive | inactive | inactive |  | inactive |  | inactive | inactive | inactive |  |  | inactive | inactive |  | inactive | inactive | inactive
CC1(C)C(C=C(Cl)Cl)C1C(=O)OC(C#N)c1cccc(Oc2ccccc2)c1 (stereo not drawn) | inactive | inactive | inactive | inactive | inactive | inactive | inactive | inactive | inactive | inactive |  |  |  |  | inactive |  | inactive | inactive | inactive | 
CCCCN(CC)c1c([N+](=O)[O-])cc(C(F)(F)F)cc1[N+](=O)[O-] | inactive | inactive | inactive | inactive | inactive | inactive | inactive | inactive | inactive | inactive | inactive | inactive |  |  | inactive | inactive | inactive | inactive | inactive | inactive
CCCCNC(=O)n1c(NC(=O)OC)nc2ccccc21 | inactive | 34.2 µM (active) and inactive | inactive | inactive | inactive | inactive |  | inactive | inactive | inactive |  |  |  | inactive | inactive | inactive |  | inactive |  | 
CCCCC(CC)COC(=O)Cl (stereo not drawn) | inactive | inactive | inactive | inactive | inactive | inactive | inactive | inactive | inactive | inactive |  | inactive | inactive | inactive | inactive | inactive |  | inactive | inactive | 
Nc1c(Cl)cc([N+](=O)[O-])cc1Cl | inactive | inactive | inactive | inactive | inactive | inactive |  | inactive | inactive | inactive | inactive | inactive and 4.36 µM (active) | inactive | inactive | inactive and 4.36 µM (active) | inactive |  | inactive | inactive | inactive
Nn1cnnc1 | inactive | inactive | inactive | inactive | inactive | inactive | inactive | inactive | inactive | inactive | inactive | inactive |  |  | inactive | inactive | inactive | inactive | inactive | inactive
O=C(O)CC[N+](=O)[O-] | inactive | inactive | inactive | inactive | inactive | inactive | inactive | inactive | inactive | inactive | inactive | inactive |  |  | inactive | inactive |  |  | inactive | inactive
CNC(=O)N(C)c1nnc(C(C)(C)C)s1 | inactive | inactive | inactive | inactive | inactive | inactive | inactive | inactive | inactive | inactive | inactive | inactive |  |  | inactive | inactive |  | inactive | inactive | inactive
O=S(=O)(Oc1ccc(Cl)cc1)c1ccc(Cl)cc1 | inactive | inactive | inactive | inactive | inactive | inactive |  | inactive | inactive | inactive | inactive | inactive |  |  | inactive | inactive | inactive | inactive | inactive | inactive
CN(C)C(=O)Nc1ccc(Cl)cc1 | inactive | inactive | inactive | inactive | inactive | inactive |  | inactive | inactive | inactive | inactive |  | inactive | inactive | inactive | inactive | inactive | inactive | inactive | inactive
